From PubChem BioAssay
Hits are enriched below; roughly 7.9% of the tested compounds scored in any of these assays.
HCMV inh – inhibitors of human cytomegalovirus | HFF cells, HCMV-luciferase reporter, 72 h; hits give low values | activity change, negative = inhibition, % at 57.5 µM | actives 4.5% (n = 410,000) | AID 1259415; in the data active means activity change below about -60%; inconclusive means no clear call, values can overlap the other calls; inactive means above about -39%
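Two-dose cell screen: HFF monolayers treated with compounds and infected with luciferase-expressing HCMV at 1 PFU/cell, 72 h at 37C, then lysed for luciferase measurement.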
MARV entry inh – blocks Marburg virus binding to or entry into cells. Marburg virus pseudotyped entry inhibition, cell reporter. Potency, µM (highest dose often 37.8 µM), without a hit: at the top dose activity change, negative = inhibition, most hits filed as inhibitors. actives 1.8% (n = 300,000). AID 540276; calls by dose curve; tested in HEK293 cells; further: potency means the concentration at half of the fitted maximal effect
FMDV inh – antivirals against foot and mouth disease virus; actives 1.2% (n = 410,000); Potency, µM (top dose mostly 57.9 µM), for inactives: at the top dose activity change, negative = inhibition, usual class: inhibitors; FMDV antiviral cell-based qHTS; calls by dose curve; tested in HEK293T cells; further: read-out not given here; potency means the concentration at half of the fitted maximal effect; nearly all actives have a fitted effect of over 45% in size
LASV entry inh – inhibitors of Lassa virus binding or cell entry; Lassa virus pseudotype entry inhibition, cell reporter; Potency, µM (highest dose often 37.9 µM), for inactives: top-dose activity change, negative = inhibition, usual class: inhibitors; actives 1.2% (n = 300,000); AID 540256; calls by dose curve; tested in HEK293 cells; further: potency means the concentration at half of the fitted maximal effect; nearly all actives have a fitted effect of over 50% in size
HCV inhibitor – blocks hepatitis C virus | actives 3.4% (n = 340,000) | Potency, µM (doses to about 41.8 µM), for inactives: top-dose activity change, negative = inhibition, usual class: inhibitors | Huh7.5.1 HCVcc-Cre infection, luciferase reporter, 44 h; active means well fitted inhibition curve with a large enough effect; inconclusive means small, poorly fitted or top-dose-only effect, or another doubt; inactive means no such curve, though single readings can be large or run the other way; further: potency means the concentration at half of the fitted maximal effect
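Infectious HCV cell culture screen: compound-treated cells (1,000/well, pre-plated 4 h) are infected with HCVcc-Cre at roughly 0.5 moi and grown 44 h. Infection is quantified by luciferase signal after 15 min substrate incubation at room temperature.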
Numbers without * were called inactive; u = inconclusive; x = not tested or not shown; ! = not confirmed by another sample; [ ] = remark or other dose. On the % scale 0 is the no-effect control and ±100 the full control effect.

SMILES	HCMV inh	MARV entry inh	FMDV inh	LASV entry inh	HCV inhibitor
Cc1ccc(/C=C/C(=O)Nc2ccc(Oc3ccccc3)cc2)o1	-29.6	u	-4.3%	-17.1%	11.2µM*
COc1ccccc1NC(=O)Cc1csc(NC(=S)Nc2ccc(C)cc2)n1	-101.5*	4.5%	u	u	u
CCCCNC(=O)C(NC(=O)c1ccc2ccccc2c1)C(=O)c1ccccc1 (centres undefined)	-63.8*	x	4.9%	x	x
Cc1sc(NC(=O)c2ccco2)c(CN2CCN(Cc3ccccc3)CC2)c1C	4.5	12.6µM*	-28.6%	u	u
Cc1ccc(C)c(CNC(=O)CCn2cccn2)c1	33.2	x	2.5%	12.2%[46.1 µM]	x
COc1ccc(/C=C/c2c([N+](=O)[O-])c(=O)n(C)c(=O)n2C)cc1	10.3	-6.7%[46.1 µM]	-1.4%	x	1.7%
Cc1cc(Nc2ccc(Br)c(C)c2)n2nc(-c3ccco3)nc2n1	-37.5	x	u	-0.6%[46.1 µM]	x
CC(C)CNS(=O)(=O)c1ccc(CCC(=O)Nc2cc(Cl)ccc2Oc2ccccc2)cc1	27.9	-5.9%[46.1 µM]	u	u	u
COC(=O)CC(=O)O[C@H]1C=C[C@@H](NC(=O)OC(C)(C)C)C1	-16.1	x	-6.7%	x	31.6µM*
CCOc1ccc(C2CC(c3c(O)n(C4CCCCC4)c(=O)[nH]c3=O)=Nc3ccccc3S2)cc1 (centres undefined)	-16.8	u	25.5%	-3.6%[46.1 µM]	x
O=C(CSc1nc(-c2ccco2)cc(C(F)(F)F)n1)NC1CCCC1	-68.1*	x	-27.9%	x	u
CCOC(=O)N1CCN(c2ncnc3c2[nH]c2ccc(F)cc23)CC1	-81.0*	u	14.1µM*	6.0%	8.91µM*
COC(=O)C1=C(C)N(C(C)C)C(=O)C1(NC(=O)c1ccc(C(C)(C)C)cc1)C(F)(F)F (centres undefined)	5.8	-10.4%[46.1 µM]	-14.3%	26.9%[46.1 µM]	x
CCOc1ccccc1C(=O)OCC(=O)Nc1cccc(S(=O)(=O)N2CCCC2)c1	0.0	x	u	x	5.1%
Cc1ccc(Nc2sc(C(=O)c3ccccc3)c(N)c2S(=O)(=O)c2ccccc2)cc1Cl	16.3	-24.9%[46.1 µM]	-23.5%	u	x
CCOC(=O)[C@]12C[C@]3(OC)CCN(C(=O)N[C@@H]1c1ccccc1)[C@@H]32	x	9.7%[14.2 µM]	x	-19.5%[14.3 µM]	x
O=C(NC1CCCCC1)[C@H](CSCc1ccccc1)N1Cc2ccccc2C1=O	-60.4*	-14.5%	-0.2%	-2.8%	-14.3%
CCCCNC(=S)NNC(=O)CCn1nc(C)c(Br)c1C	-106.4*	u	11.8%	u	16.8%
Cc1ccc(-c2cn3c(n2)sc2cc(C(=O)NCCCc4ccccc4)ccc23)c(C)c1	x	x	-7.4%	6.4%[46.1 µM]	x
Cc1cccc(NC(=S)N(CCCN2CCCC2)Cc2cccn2Cc2ccc(Cl)cc2)c1	-60.2*	7.08µM*	-19.2%	u	u
COc1cc2[nH]c3c(N4CCN(c5ccccn5)CC4)ncnc3c2cc1OC	x	10µM*	17.8µM*	u	6.31µM*
CCc1ccc(S(=O)(=O)Nc2ccc3oc(C)c(C(=O)OCCOC)c3c2)cc1	0.6	-28.7%[46.1 µM]	9.6%	-21.8%[46.1 µM]	x
Cc1ccc(Cl)cc1N1CCN(C(=O)c2c(C)oc3ncnc(N4CCCCC4)c23)CC1	-5.6	x	0.0%	-23.6%[46.1 µM]	x
CCOCCCNC(=S)NCCNc1nc2ccc(C)cc2cc1C#N	32.1	-0.4%[46.1 µM]	16.8%	-3.5%	u
O=C(OC1CCN(CCCl)CC1)C(c1ccccc1)c1ccccc1	u	10µM*	15.8µM*	x	31.6µM*
SMILES	HCMV inh	MARV entry inh	FMDV inh	LASV entry inh	HCV inhibitor
O=C(Nc1ccc(F)cc1)Nc1nnc(SCC(=O)N2CCCCC2)s1	-74.9*	x	-16.7%	20.3%[46.1 µM]	x
Cc1nnc(SC(C)C(=O)Nc2ncc(Cl)cc2Cl)n1Cc1ccccc1 (centres undefined)	-28.6	15.2%	-8.5%	4.7%	12.9%
O=C1C(Cc2ccccc2)Nc2ncnc(N3CCOCC3)c2N1Cc1ccccc1 (centres undefined)	-101.2*!	x	0.0%	x	-5.9%
Cc1ccc(-c2noc(-c3ccc(N4CCOCC4)c([N+](=O)[O-])c3)n2)cc1	-31.7	16.3%[46.1 µM]	-22.3%	28.3%[46.1 µM]	x
CCOC(=O)c1ccccc1N/C=C/C(=O)c1cccs1	53.8	u	14.1%	-2.6%	u
COc1ccc(CCNC(=O)c2ccc3c(c2)N(Cc2ccccc2)CCS3)cc1OC	0.0	u	u	u	10µM*
O=C(Nc1ccccc1)Nc1cccn(Cc2c(F)cccc2Cl)c1=O	-18.6	u	9.0%	u	u
CCC(C)NC(=O)CCCc1nnc2n(CC(C)C)c(=O)c3sccc3n12 (centres undefined)	u	x	-3.4%	19.4%[46.1 µM]	x
CC(C)C(NS(C)(=O)=O)c1nnc2n1CCN(Cc1ccc(Cl)cc1)CC2 (centres undefined)	x	x	-9.6%	x	x
CC(C)(C)c1ccccc1NC(=S)NCc1ccccc1	-71.7*	u	-0.7%	-12.9%	-14.9%
Cc1ccc(C)c(NC(=O)Cc2coc3cc(C)cc(C)c23)c1	-21.7	u	-7.8%	11.8%[46.1 µM]	x
Cc1ccc(NC(=S)N2CCC(c3ccccc3)C2)c(Cl)c1 (centres undefined)	13.1	u	2.5%	10µM*	3.2%
Cc1ccc(OCc2nc(-c3ccc(C(=O)NCCc4ccc(Cl)cc4)cc3)oc2C)cc1	1.7	x	-20.8%	-4.5%[46.1 µM]	x
Cc1ccc(-n2cccc2C(=S)N=P(N(C)C)(N(C)C)N(C)C)cc1	-79.5*	u	u	u	u
O=C(Nc1cc(Cl)cc(Cl)c1)c1ccc(F)c(S(=O)(=O)N2CCc3ccccc32)c1	-96.1*	x	u	-13.3%[46.1 µM]	x
Cc1onc(-c2ccccc2)c1C(=O)Nc1nc(-c2ccc(F)c(F)c2)cs1	-16.0	1.9%	0.3%	11.8%	u
COc1ccccc1NC(=O)c1cc(S(=O)(=O)N(C)C2CCCCC2)ccc1F	-22.6	x	-19.5%	-3.4%[46.1 µM]	x
CC(=O)Oc1ccccc1[C@@H]1OCCN1C(C)=O	x	1.9%	x	x	x
CC(C)N(Cc1nccn1C)C(=O)c1cc(COc2ccc(F)cc2Cl)on1	-97.3*	0.9%	-11.2%	-3.9%	-54.1%
Cc1sc(NC(=O)c2ccco2)c(CN2CCC(C)CC2)c1C	-19.7	u	-27.8%	-24.5%	u
Cc1ccc(NC(=O)c2nc(S(=O)(=O)Cc3ccc(F)cc3)ncc2Cl)cc1C	-98.4*	u	28.2µM*	u	x
CC(C)c1cc(C(=O)N2CCCC(N3CCN(c4ccc(F)cc4)CC3)C2)no1 (centres undefined)	26.5	-16.5%[46.1 µM]	25.8%	u	u
Cc1ccc(N/C=C/C(=O)c2cccs2)cc1	13.4	x	-50.7%	x	-1.6%
COc1ccc(S(=O)(=O)N2CCCCC2)cc1NCC(=O)Nc1ccc(C)cc1	0.9	-2.0%[46.1 µM]	-29.2%	u	u
CCCNC(=O)c1ccc(C2SCC(=O)N2CCc2ccccc2)cc1 (centres undefined)	-34.2	-18.6%	-27.0%	10µM*	u
O=C(N/N=C/c1cc([N+](=O)[O-])ccc1O)c1cccc2cc[nH]c12	-80.3*	x	-33.5%	x	u
